Measurements from PubChem BioAssay (Tox21).
Where “and” joins values, the source holds several entries; their conditions need not be identical. Equal entries are not always repeated. Results filed as inconclusive are left out. A call without a number means that no potency is given here. Some compounds were tested as several samples or in several runs, with calls that do not always agree. Calls of active or inactive are those of the source. Unless noted, the call rests on the fitted dose curve; in most records, active means well fitted curve in the direction sought with a large enough effect in the repeat runs; inconclusive means weak or mixed curves; inactive means no such curve, though single readings can be large; an effect the other way counts as inactive or inconclusive.

Experiments:
[1] = qHTS assay for small molecule agonists of the p53 signaling pathway (AID 651631; calls by dose curve; further: nearly all actives have a fitted effect of over 15% in size; further: potency means the concentration at half of the fitted maximal effect)
Outline: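 Beta-lactamase reporter activity under p53 response elements was quantified in HCT-116 cells by FRET fluorescence, following 16 h incubation with test compounds at 37 °C and 2 h substrate development at room temperature.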

[2] = qHTS assay for small molecules that induce genotoxicity in human embryonic kidney cells expressing luciferase-tagged ATAD5 (AID 651632); further: nearly all actives have a fitted effect of over 15% in size
Outline: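 Cells were seeded at 2,000 per well, dosed with compound, and incubated 16 hr at 37C in 5% CO2. Luciferase activity was then quantified after a 30 min room-temperature incubation with Amplite.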

[3] = qHTS assay for small molecule agonists of the p53 signaling pathway - cell viability (AID 651633; calls by dose curve; further: nearly all actives have a fitted effect of over 30% in size; further: potency means the concentration at half of the fitted maximal effect)
Outline: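 p53RE-bla cells, seeded at 4,000 per well and rested 5 h at 37 C/5% CO2, received compounds in DMSO for 16 h at 37 C. CellTiter-Glo was then added, and luminescence was read after 30 min at room temperature to gauge cytotoxicity.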

[4] = qHTS assay for small molecules that induce genotoxicity in human embryonic kidney cells expressing luciferase-tagged ATAD5 - cell viability (AID 651634; calls by dose curve; further: nearly all actives have a fitted effect of over 25% in size)
Outline: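 Cells (HEK293T, luciferase-tagged ATAD5) are seeded at 2,000 per well, dosed with compound or DMSO vehicle, and incubated 15.5 hr at 37C and 5% CO2. CellTiter-Fluor is added for 30 min before fluorescence is measured.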

[5] = qHTS assay for small molecule disruptors of the mitochondrial membrane potential (AID 720635); further: potency means the concentration at half of the fitted maximal effect
Outline: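 HepG2 cells (2,000/well) attached overnight at 37C, then took compound for 1 hr at 37C, 5% CO2. Mito-MPS dye was added for 30 min; fluorescence was read at 490/535 nm (monomers) and 540/590 nm (aggregates).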

[6] = qHTS assay to test for compound auto fluorescence at 590 nm (red) in HepG2 cells (AID 720674)
Outline: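 Rose Bengal sodium served as the red fluorophore standard. HepG2 monolayers (overnight attachment, MEM with 10% FBS) were exposed to test compounds for 1 hr at 37 C and read at Ex 540/Em 590 nm.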

[7] = qHTS assay to test for compound auto fluorescence at 460 nm (blue) in HEK293 cells (AID 720678)
Outline: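 HEK293 cells (2,000 per well, medium with 10% dialyzed FBS) attached for 4-5 hr at 37C, then received compound and stood overnight at 37C, 5% CO2. Blue fluorescence was read at Ex/Em 405/460 nm and expressed relative to triamterene.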

[8] = qHTS assay to test for compound auto fluorescence at 590 nm (red) in HEK293 cells (AID 720679)
Outline: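 HEK293 cells (2,000/well, medium with 10% dialyzed FBS) attached for 4-5 hr at 37C, received 23 nL compound and were incubated overnight at 37C, 5% CO2. Red fluorescence was then read at 540/590nm Ex/Em, referenced to Rose Bengal sodium.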

[9] = qHTS assay to test for compound auto fluorescence at 535 nm (green) in HEK293 cells (AID 720680)
[10] = qHTS assay to test for compound auto fluorescence at 460 nm (blue) in HEK293 cell free culture (AID 720681)
Outline: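 Test compounds were pinned into cell-free culture medium (DMEM with 10% FBS) and fluorescence was read directly at Ex/Em 405/460 nm. Signals were expressed as fluorescence equivalents of triamterene, with DMSO vehicle as control.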

[11] = qHTS assay to test for compound auto fluorescence at 535 nm (green) in HEK293 cell free culture (AID 720682)
Outline: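 Each library compound, or DMSO control, is added by pintool to medium alone, comprising DMEM and 10% FBS. Emission at 535 nm following 485 nm excitation is quantified against fluorescein.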

[12] = qHTS assay to test for compound auto fluorescence at 590 nm (red) in HEK293 cell free culture (AID 720683)
Outline: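 Tox21 10K library compounds were pinned into cell-free DMEM with 10% FBS and fluorescence was read at excitation 540 nm. Activity is expressed as Rose Bengal sodium equivalency.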

[13] = qHTS assay to test for compound auto fluorescence at 590 nm (red) in HepG2 cell free culture (AID 720684)
Outline: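 Ex 540 / Em 590 nm read of compound in cell-free MEM (10% FBS). Rose Bengal sodium reference.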

[14] = qHTS assay to test for compound auto fluorescence at 460 nm (blue) in HepG2 cell free culture (AID 720685)
Outline: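 Cell-free plates of MEM plus 10% FBS received 23 nL compound or DMSO vehicle; blue-channel (405/460 nm) intensity scored against triamterene as reference fluorophore.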

[15] = qHTS assay to test for compound auto fluorescence at 535 nm (green) in HepG2 cell free culture (AID 720686)
[16] = qHTS assay to test for compound auto fluorescence at 460 nm (blue) in HepG2 cells (AID 720687)
Outline: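 Cells (2,000/well in MEM with 10% FBS) attached overnight at 37 C, then were exposed to compound or DMSO for 1 hr at 37 C, 5% CO2. Fluorescence read at Ex/Em 405/460 nm, expressed as triamterene-equivalent signal.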

[17] = target: Glucocorticoid receptor (Homo sapiens) (UniProt P04150); assay: qHTS assay to identify small molecule agonists of the glucocorticoid receptor (GR) signaling pathway (AID 720691; active means well fitted activation curve with a large enough effect in the signal ratio in the repeat runs, not every such curve was filed as active; the % refers to the signal ratio)
Glucocorticoid receptor (Homo sapiens), sequence (P04150 whole entry, looked up): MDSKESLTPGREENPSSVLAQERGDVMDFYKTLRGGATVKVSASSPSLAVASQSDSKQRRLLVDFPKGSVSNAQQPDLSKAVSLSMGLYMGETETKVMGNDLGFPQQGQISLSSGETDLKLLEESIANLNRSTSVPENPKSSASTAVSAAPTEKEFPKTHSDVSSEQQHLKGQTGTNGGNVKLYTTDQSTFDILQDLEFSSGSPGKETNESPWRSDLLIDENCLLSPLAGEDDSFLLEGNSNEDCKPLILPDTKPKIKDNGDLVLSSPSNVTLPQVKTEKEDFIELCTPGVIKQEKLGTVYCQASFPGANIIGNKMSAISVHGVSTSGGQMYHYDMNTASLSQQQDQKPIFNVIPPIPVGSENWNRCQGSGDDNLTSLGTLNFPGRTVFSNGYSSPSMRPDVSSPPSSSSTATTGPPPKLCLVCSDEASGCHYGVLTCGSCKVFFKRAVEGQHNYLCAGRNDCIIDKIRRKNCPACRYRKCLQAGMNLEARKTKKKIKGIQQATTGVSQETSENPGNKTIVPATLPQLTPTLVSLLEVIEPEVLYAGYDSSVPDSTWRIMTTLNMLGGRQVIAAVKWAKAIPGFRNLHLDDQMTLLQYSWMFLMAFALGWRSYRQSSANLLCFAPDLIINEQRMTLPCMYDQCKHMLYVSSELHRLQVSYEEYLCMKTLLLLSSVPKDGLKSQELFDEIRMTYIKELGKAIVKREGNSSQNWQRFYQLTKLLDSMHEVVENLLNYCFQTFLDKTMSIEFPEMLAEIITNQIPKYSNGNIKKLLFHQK
Outline: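 Steps: seed GR-bla HeLa cells, incubate 4 h at 37 C/5% CO2; pin-transfer DMSO-dissolved compounds; incubate 18 h at 37 C; add LiveBLAzer B/G FRET substrate; after 2 h at room temperature, measure fluorescence.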

[18] = target: Glucocorticoid receptor (Homo sapiens) (UniProt P04150); assay: qHTS assay to identify small molecule antagonists of the glucocorticoid receptor (GR) signaling pathway (AID 720692; active means well fitted inhibition curve with a large enough effect in the signal ratio in the repeat runs, not every such curve was filed as active; the % refers to the signal ratio)
Outline: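 Antagonism was scored as loss of dexamethasone-driven (5 nM final) reporter signal in HeLa cells bearing a glucocorticoid response element–beta-lactamase construct, after 18 h compound exposure at 37 C and 2 h FRET substrate loading.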

[19] = qHTS assay to test for compound auto fluorescence at 535 nm (green) in HepG2 cells (AID 720675)
[20] = qHTS assay for small molecule disruptors of the mitochondrial membrane potential - cell viability (AID 720634; calls by dose curve; further: nearly all actives have a fitted effect of over 20% in size; further: potency means the concentration at half of the fitted maximal effect)
Outline: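 Cytotoxicity was measured by ATP quantitation in HepG2 wells that had first been treated with compound for 1 hr and stained with m-MPI dye; CellTiter-Glo incubation was 30 min at room temperature.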

SMILES	Potency [1]	Potency [2]	Potency [3]	Potency [4]	Potency [5]	outcome [6]	outcome [7]	outcome [8]	outcome [9]	outcome [10]	outcome [11]	outcome [12]	outcome [13]	outcome [14]	outcome [15]	outcome [16]	Potency [17]	Potency [18]	outcome [19]	Potency [20]
c1ccc(NNc2ccccc2)cc1	inactive	inactive	inactive	inactive	inactive	inactive	inactive	inactive	inactive	inactive	inactive	inactive	inactive	inactive	inactive	inactive	inactive	inactive	–	–
CCC(CC)Nc1c([N+](=O)[O-])cc(C)c(C)c1[N+](=O)[O-]	inactive	inactive	inactive	inactive	49.2 µM (active)	inactive	inactive	inactive	inactive	inactive	inactive	inactive	inactive	inactive	inactive	–	inactive	inactive	inactive	–
CC(C)c1ccc(CO)cc1	inactive	inactive	inactive	inactive	–	inactive	inactive	inactive	inactive	inactive	inactive	inactive	inactive	inactive	inactive	inactive	–	–	inactive	inactive
CCN(CC)N=O	inactive	–	inactive	inactive	inactive	inactive	inactive	inactive	inactive	inactive	inactive	inactive	inactive	inactive	inactive	–	–	–	inactive	inactive
c1ccc(P(c2ccccc2)c2ccccc2)cc1	inactive	inactive	inactive	inactive	–	–	inactive	inactive	inactive	inactive	inactive	inactive	inactive	inactive	inactive	–	inactive	inactive	–	inactive
O=C(O)C(F)(F)C(F)(F)C(F)(F)C(F)(F)C(F)(F)C(F)(F)C(F)(F)F	inactive	inactive	inactive	inactive	–	inactive	inactive	inactive	inactive	inactive	inactive	inactive	inactive	inactive	inactive	inactive	–	–	–	inactive
OCC(O)CO	inactive	inactive	inactive	inactive	inactive	–	–	–	–	–	–	–	–	–	–	–	inactive	inactive	–	inactive
CC(C)N(C(=O)SCC(Cl)=C(Cl)Cl)C(C)C	inactive	inactive	inactive	inactive	13.5 µM (active)	–	inactive	inactive	inactive	inactive	inactive	inactive	inactive	inactive	inactive	–	inactive	inactive	inactive	–
CCC(C)(C)c1ccc(O)cc1	inactive	inactive	inactive	inactive	26.6 µM (active) and 17.4 µM (active) and 15.4 µM (active)	–	inactive	inactive	inactive	inactive	inactive	inactive	inactive	inactive	inactive	inactive	inactive	inactive	–	55 µM (active) and inactive
CCOc1cc(Oc2ccc(C(F)(F)F)cc2Cl)ccc1[N+](=O)[O-]	inactive	inactive	inactive	inactive	17.4 µM (active) and 24.3 µM (active)	–	inactive	inactive	inactive	inactive	inactive	inactive	inactive	inactive	inactive	inactive	inactive	inactive	–	19.5 µM (active)
N[C@@H](Cc1ccc(N(CCCl)CCCl)cc1)C(=O)O	13.3 µM (active) and 26.2 µM (active)	inactive	inactive	inactive	–	–	inactive	inactive	inactive	inactive	inactive	inactive	inactive	inactive	inactive	–	inactive	inactive	inactive	inactive
O=C(Nc1ccc(Br)cc1)c1cc(Br)cc(Br)c1O	8.41 µM (active) and 1.53 µM (active) and 12.2 µM (active)	inactive	944 nM (active) and 1.08 µM (active) and 2.17 µM (active)	–	1.88 µM (active) and 543 nM (active) and 545 nM (active)	inactive	inactive	inactive	inactive	inactive	inactive	inactive	inactive	inactive	inactive	inactive	inactive	–	inactive	inactive
CC1(C)C(C=C(Cl)Cl)C1C(=O)OC(C#N)c1cccc(Oc2ccccc2)c1 (stereo not drawn)	inactive	inactive	inactive	inactive	–	inactive	inactive	inactive	inactive	inactive	inactive	inactive	inactive	inactive	inactive	–	inactive	–	inactive	–
